Consider 81 compounds from PubChem BioAssay AID624151 (Broad Institute, 2012).

In all, about 28,000 compounds went through this assay and about 410 (1.5%) were called active. Rule as the data show it: active = activation above about 52%; inconclusive = no clear call, values can overlap the other calls; inactive = below that. The entries come from a sample that favours actives as a whole.

A short description of the assay: mutant p53 pathway re-activators, primary screen, cell-based, SW480, luciferase, single point, HTS (AID 624151). As to conditions: SW480 PUMA-promoter luciferase, p53 mutant reactivation; at 9.98 µM; hits give high values.
`COc1ccc(OC(C)C(=O)Nc2ccc(OC)c(OC)c2)cc1` (stereo unspecified): the activation is 8.88% (inactive).
`O=C(CS(=O)(=O)c1ccccc1)Nc1ccc2c(c1)OCCO2`: the activation is 61.6% (active).
To `C[C@@H]1CCCCO[C@@H](CN(C)S(=O)(=O)c2cn(C)cn2)[C@@H](C)CN([C@@H](C)CO)C(=O)c2cc(NC(=O)NC3CCCCC3)ccc2O1` belongs 16% (inactive); to `COCCNC(=O)C[C@@H]1C[C@@H]2c3cc(NC(=O)Nc4ccc(C(F)(F)F)cc4)ccc3O[C@@H]2[C@@H](CO)O1`, 11.3% (inactive).
Take `C[C@@H]1CN([C@H](C)CO)C(=O)c2cc(C#Cc3cccnc3)cnc2O[C@@H]1CN(C)Cc1ccc(F)cc1`: the activation was 5.15% (inactive).
On to `CCn1c(SCC(=O)O)nc2sc3c(c2c1=O)CC(C)(C)OC3`, for which the activation is 17.9% (inactive).
Take `COc1ccc(NC(=O)C(=O)NCC(=O)Nc2cccc(C(F)(F)F)c2)cc1`: the activation is 3.32% (inactive).
For the compound `Cc1ccc(NC(=O)COc2ccccc2C)c([N+](=O)[O-])c1`, the activation was 109% (active).
For the compound `Cc1cccc(NC(=O)CSc2nc3c(cc2C#N)CCCCC3)c1`, the activation was 90.8% (active).
As to `COc1ccc(OC)c(S(=O)(=O)N(C)CC(=O)Nc2cccc(Cl)c2C)c1`, the activation was -5.43% (inactive).
As for `CCCNC(=O)N(C)C[C@@H]1Oc2ncc(-c3ccccc3F)cc2C(=O)N([C@@H](C)CO)C[C@H]1C`, the activation is 16.1% (inactive).
For the compound `COc1ccccc1NC(=O)CSc1n[nH]c(C)n1`, the activation was -9.46% (inactive).
To `CN(CC(=O)Nc1ccccc1C#N)S(=O)(=O)c1ccc2ccccc2c1` belongs 0.461% (inactive); to `COc1ccc(NC(=O)CSc2nnnn2C)cc1Cl`, 47.7% (inactive); to `COc1ccccc1-n1c(N)cc(=O)nc1SCC(=O)Nc1ccc(Br)cc1`, 3.88% (inactive).
Regarding `C[C@@H]1CCCCO[C@H](CN(C)S(C)(=O)=O)[C@@H](C)CN([C@H](C)CO)C(=O)c2cc(NS(=O)(=O)c3ccc(Cl)cc3)ccc2O1`, the activation is 2.27% (inactive).
For `O=C(C[C@H]1C[C@H]2c3cc(NC(=O)Nc4ccccc4F)ccc3O[C@H]2[C@H](CO)O1)NCc1ccccn1`, the activation was 3.57% (inactive).
`O=C(CSc1nnc(-c2ccncc2)n1-c1ccccc1)Nc1ccc(Cl)c(Cl)c1`: the activation was 16.3% (inactive).
For the compound `CC(C)c1cnc(NC(=O)Cc2ccccc2)s1`, the activation was 118% (active).
Consider `COc1cc(NC(=O)COc2ccc(Br)cc2)ccc1NC(=O)c1ccccc1Cl`, for which the activation is 20.3% (inactive).
For `Cc1ccc(OCC(=O)Nc2cc(-c3nc4cc(C)c(C)cc4o3)ccc2C)cc1`, the activation is 39.9% (inactive).
Turning to `O=C(CSc1nnc(-c2ccc(Br)cc2)o1)Nc1ccc2ccccc2c1`, the activation was -20.7% (inactive).
With `COc1cccc2cc(C(=O)C3C(=O)C(=O)N(CCN4CCOCC4)C3c3ccc(F)cc3)oc12` (stereo unspecified), the activation was 4.69% (inactive).
Take `O=C(C[C@H]1C[C@@H]2c3cc(NC(=O)c4ccc5c(c4)OCO5)ccc3O[C@@H]2[C@@H](CO)O1)NCCN1CCCCC1`: the activation is 13.6% (inactive).
`Cc1nc(SCC(=O)Nc2ccc(C(=O)O)cc2)[nH]c(=O)c1C`: the activation is -11.8% (inactive).
With `CCn1cc(CNC(=S)Nc2cc(OC)ccc2OC)cn1`, the activation is -10.5% (inactive).
To `O=C(CSc1nnc(-c2ccccc2F)n1-c1ccccc1)Nc1ccc(Br)cc1` belongs -2.35% (inactive); to `O=C(CSc1ncnc2sc3c(c12)CCCC3)Nc1ccc(F)c(Cl)c1`, 0.113% (inactive).
Take `COc1ccccc1NC(=O)CSc1ncc(-c2ccccc2)nn1`: the activation was 36.5% (inactive).
To `COc1cc(NC(=S)NCCN2CCOCC2)c(OC)cc1Cl` belongs -5.79% (inactive); to `O=C(CN1CCOCC1)Nc1ccc(NC(=O)CN2CCOCC2)c(Cl)c1`, -19.4% (inactive); to `O=C(CS(=O)(=O)c1ccccc1)Nc1ccccc1O`, 7.6% (inactive).
To `COc1ccc(NC(=O)CSC2CC(=O)N(c3ccc(F)cc3)C2=O)cc1` (stereo unspecified) belongs -1.05% (inactive); to `Cc1ccc(S(=O)(=O)c2nc(-c3cccs3)oc2NCc2cccnc2)cc1`, -4.49% (inactive); to `O=C(c1ccccc1Br)N1CCN(c2ccc([N+](=O)[O-])c(NCc3cccnc3)c2)CC1`, 1.31% (inactive).
Consider `COCC#Cc1ccc2c(c1)O[C@H](CN(C)Cc1ccc3c(c1)OCO3)[C@H](C)CN([C@H](C)CO)S2(=O)=O`, for which the activation was 12.5% (inactive).
Turning to `C[C@@H]1CN([C@H](C)CO)C(=O)c2cc(C#CC3(O)CCCC3)cnc2O[C@H]1CN(C)C(=O)C1CCC1`, the activation was 15% (inactive).
Consider `COc1ccc(N(CC(=O)Nc2ccccc2F)S(C)(=O)=O)cc1`, for which the activation was -10.8% (inactive).
In the case of `Cc1cc(C)c(C)c(Oc2coc3cc(OCC(=O)Nc4ccccc4Cl)ccc3c2=O)c1`, the activation was -8.1% (inactive).
As to `O=C(COc1ccc2c(=O)c(-c3ccccc3)coc2c1)Nc1ccc(F)cc1`, the activation was 5.8% (inactive).
To `O=C(NCc1ccccn1)c1ccccc1C(=O)c1ccccc1` belongs -9.74% (inactive); to `C[C@@H]1CN([C@@H](C)CO)S(=O)(=O)c2ccc(-c3cccc(C#N)c3)cc2O[C@@H]1CN(C)Cc1cccc(F)c1`, -25.7% (inactive); to `COc1ccccc1CCNC(=O)c1cnccn1`, 18.5% (inactive).
With `Cc1csc2nc(SCC(=O)Nc3ccc([N+](=O)[O-])cc3)[nH]c(=O)c12`, the activation is 15.6% (inactive).
As for `Cc1cc(C)n2nc(SCC(=O)Nc3ccccc3[N+](=O)[O-])nc2n1`, the activation was -13.8% (inactive).
To `CC(NS(=O)(=O)c1ccc(F)cc1)C(=O)Nc1ccc(I)cc1` (stereo unspecified) belongs -13.8% (inactive); to `O=C(CSc1nnc(-c2ccco2)n1-c1ccccc1)Nc1ccc(F)cc1`, 7.08% (inactive); to `COc1cc(CO)cc(Cl)c1OCc1cccc([N+](=O)[O-])c1`, 0.353% (inactive).
As for `CCOc1ccc(OCC(=O)Nc2cc(C)c(Cl)cc2OC)cc1`, the activation is 8.21% (inactive).
For the compound `Cc1ccc(C(=O)O)cc1S(=O)(=O)NCCCO`, the activation is -7.19% (inactive).
To `COCC#Cc1cnc2c(c1)C(=O)N([C@@H](C)CO)C[C@@H](C)[C@H](CN(C)C(=O)c1cnccn1)O2` belongs 2.72% (inactive).
As to `COc1ccc(OC(C)C(=O)Nc2cccnc2)cc1` (stereo unspecified), the activation is -3.84% (inactive).
To `Cn1c(SCC(=O)Nc2c(Cl)cccc2Cl)nnc1-c1ccc(NC(=O)c2ccc(F)cc2)cc1` belongs -1.4% (inactive); to `CNC[C@H]1Oc2cc(C#CC(C)(C)O)ccc2S(=O)(=O)N([C@@H](C)CO)C[C@@H]1C`, 15.9% (inactive).
In the case of `COc1cccc(C#Cc2cnc3c(c2)C(=O)N([C@@H](C)CO)C[C@H](C)[C@@H](CN(C)C(C)=O)O3)c1`, the activation is 1.26% (inactive).
For the compound `Cc1ccc([N+](=O)[O-])cc1NC(=O)CSC1=NCCS1`, the activation was -5.18% (inactive).
For the compound `Cc1ccccc1-c1ccc2c(c1)O[C@@H](CN(C)C(=O)Nc1ccc(F)cc1)[C@H](C)CN([C@@H](C)CO)S2(=O)=O`, the activation is -36.4% (inactive).
As for `O=C(CSc1nnc2ccc3ccccc3n12)Nc1ccc2c(c1)OCCO2`, the activation is 64.7% (active).
Consider `COc1ccccc1NC(=O)CN(c1ccc(Br)c(C)c1)S(C)(=O)=O`, for which the activation is 7.45% (inactive).
For the compound `COc1cc(NC(=O)COc2cc(C)c(Br)c(C)c2)c(OC)cc1Cl`, the activation was 0.202% (inactive).
As to `C[C@H](CO)N1C[C@H](C)[C@H](CN(C)Cc2cccc(C(=O)O)c2)Oc2ncc(-c3ccccc3F)cc2C1=O`, the activation is 5.45% (inactive).
To `COc1cc(NC(=O)COc2ccccc2Br)c(OC)cc1Cl` belongs 132% (active).
To `C[C@@H]1CN([C@H](C)CO)S(=O)(=O)c2ccc(C#CC3CC3)cc2O[C@H]1CN(C)C(=O)C1CCCCC1` belongs -13.7% (inactive); to `O=C1c2ccccc2C(=O)N1CCCc1nc2ccccc2c(=O)n1-c1nc2ccccc2s1`, 102% (active).
Regarding `COC(=O)c1cc(OC)c(OC)cc1NC(=O)c1cc(-c2ccc(C)o2)nc2ccccc12`, the activation is 21.7% (inactive).
With `CCCN(C)C[C@@H]1Oc2cc(-c3cccc(C#N)c3)ccc2S(=O)(=O)N([C@@H](C)CO)C[C@@H]1C`, the activation was 2.45% (inactive).
Take `C[C@H]1CN([C@@H](C)CO)C(=O)c2cc(/C=C/c3ccccc3)cnc2O[C@@H]1CN(C)C(=O)c1ccc(F)cc1`: the activation was 5.51% (inactive).
With `COc1ccc(Cl)cc1NC(=O)CSc1nnc(-c2ccc(Cl)c(Cl)c2)n1C`, the activation was 1.7% (inactive).
Turning to `CCOC(=O)c1c(NC(=O)C(C)Oc2ccc3c(C)cc(=O)oc3c2)sc2c1CCC2` (stereo unspecified), the activation is 18.5% (inactive).
With `COC(=O)Cc1c(C)nc2nc(COc3ccccc3)[nH]n2c1=O`, the activation is 10.4% (inactive).
In the case of `CN(C)CCNc1oc(COc2ccc(F)cc2)nc1C#N`, the activation is -4.45% (inactive).
To `O=C1c2ccccc2C(=O)N1CCCn1c2ccccc2c2nc3ccc([N+](=O)[O-])cc3cc21` belongs 9.36% (inactive); to `CCCNC(=O)N(C)C[C@@H]1Oc2ncc(-c3cccc(C#N)c3)cc2C(=O)N([C@@H](C)CO)C[C@@H]1C`, 2.46% (inactive).
To `Cc1ccc(C)c(OCC(=O)Nc2ccccc2C#N)c1` belongs 121% (active); to `C[C@@H]1CN([C@@H](C)CO)C(=O)c2c(c3ccccc3n2C)-c2ccccc2CO[C@@H]1CN(C)S(=O)(=O)CC(F)(F)F`, 6.74% (inactive); to `CC(=O)CCc1c(C)[nH]c2ccc(C)cc2c1=O`, 14.2% (inactive).
On to `C[C@@H]1CN([C@H](C)CO)C(=O)c2cc(-c3cncnc3)cnc2O[C@@H]1CN(C)Cc1ccc(Oc2ccccc2)cc1`, for which the activation is 9.54% (inactive).
To `COc1ccccc1CC(=O)Nc1ccc(-c2nnc(-c3ccc(C)cc3)o2)cc1` belongs -31.3% (inactive); to `Cc1ccc2c(c1)CCCN2S(=O)(=O)c1cc(OCC(N)=O)c(C)cc1Cl`, -21.2% (inactive).
To `Cc1ccc(N(CC(O)CN2C(=O)NC(C)(C)C2=O)S(=O)(=O)c2ccccc2)cc1` (stereo unspecified) belongs 22.6% (inactive).
To `Cn1nc(CC(=O)Nc2ccc3c(c2)oc2ccccc23)c2ccccc2c1=O` belongs -34.2% (inactive).
